Drawing on PubChem BioAssay (NCATS), this text covers outcome and Potency for six compounds.

For assay [1], the target named is Ferritin light chain (Equus caballus) (UniProt P02791). The experiment in a line: qHTS Validation Assay for Identification of Novel General Anesthetics (AID 2323). Also: series mostly up to about 77 µM. The method, boiled down: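 10 uM horse-spleen apoferritin + 1-AMA (50% saturated, PBS); cpd pin-transferred, 10 min RT. Ex 380/Em 535 nm endpoint. Activity normalized between free 1-AMA and 1-AMA/apoferritin; 4-parameter Hill fit of concentration-response.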

The target of assay [2] is ATP-dependent DNA helicase Q1 (Homo sapiens) (UniProt P46063). Kind of assay: qHTS Validation Assay for Inhibitors of RecQ-Like Dna Helicase 1 (RECQ1) (AID 2353). The method, boiled down: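 RECQ1T1 50 nM; forked duplex (20 bp + 30-nt ss tails) 200 nM, ATP 2 mM final; pH 8.0, 2 mM MgCl2, 2.5 ug/ml poly(dI-dC); 15 min compound preincubation; discontinuous kinetic read over 2 h at RT.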

Assay [3] can be described thus: Cytometric Cell-Based qHTS for Inhibitors of the mTORC1 Signaling Pathway in MEF (Tsc2-/-, p53-/-) Cells (AID 2660).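 Also: Tsc2 and p53 null MEFs carrying empty vector with compound for 24 h; percent of cells above a phospho-rpS6 to PI ratio cutoff in each well; series mostly up to about 38 µM.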 The method, boiled down:
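Immunofluorescence qHTS of rpS6 Ser235/236 phosphorylation: MEFs (Tsc2-/-, p53-/-) treated 24 h, 37 C, in DMEM + 10% FBS. Alexa-488 signal normalized to PI count, referenced to rapamycin (7.5 nM) and DMSO; PI cell number recorded for viability.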

Assay [4] is described as follows: High Content Imaging Cell-Based qHTS for Inhibitors of the mTORC1 Signaling Pathway in MEF (Tsc2-/-, p53-/-) Cells (AID 2666).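 Also: percent of cells scored positive for phospho-rpS6 Ser235/236 immunostaining by imaging.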 The method, boiled down:
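MEF Tsc2-/- p53-/- (empty vector), DMEM/10% FBS; cpd 24 h 37 °C; PFA fix, Alexa-488 p-rpS6 S235/236 Ab, Hoechst; imaged; rapamycin-defined inhibition; % positive cells/well.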

A short description of assay [5]: High Content Imaging Cell-Based qHTS for Inhibitors of the mTORC1 Signaling Pathway in MEF Cells (AID 2667).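 Also: Tsc2-/- p53-/- MEFs stably re-expressing wild-type Tsc2 exposed 24 h; series mostly up to about 38 µM.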 The method, boiled down: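 Read-out is the share of phospho-rpS6-positive cells per well, from Hoechst-normalized Alexa-488 Ser235/236 staining imaged on IN Cell. Cells: WT Tsc2-expressing Tsc2-/-, p53-/- MEFs exposed to compound for 24 hrs.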
A short description of assay [6]: Cytometry Cell-Based qHTS for Inhibitors of the mTORC1 Signaling Pathway in MEF cells (AID 2668).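 Also: Tsc2-/- p53-/- mouse embryonic fibroblasts stably re-expressing wild-type Tsc2; percent cells positive for phospho-rpS6 Ser235/236 relative to propidium iodide stain; series mostly up to about 38 µM.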 The method, boiled down:
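Read-out: phospho-rpS6 Ser235/236 immunofluorescence normalized to propidium iodide intensity, scored as % active cells against a rapamycin (7.5 nM) threshold. Cells: Tsc2-/-, p53-/- MEFs stably expressing WT Tsc2, compound-treated 24 hrs at 37 degree Celsius.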

The nature of assay [7]: Validation screen for small molecules that induce DNA re-replication in MCF 10A normal breast cells (AID 463097). Also: nearly all actives have a fitted effect of over 60% in size. Also: potency is read from the fitted curve at half-maximal effect. The method, boiled down:
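250 MCF 10A cells/well; compound pin-transferred; 48 hr, 37 C, 5% CO2; Hoechst 40 min; imaged 405/500-530 nm. Hits = more high-intensity nuclei.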

The target of assay [8] is Ubiquitin carboxyl-terminal hydrolase 2 (Homo sapiens) (UniProt O75604). The experiment in a line: qHTS Validation Assay for Inhibitors of Ubiquitin-specific Protease USP2a Using CHOP2 as the Reporter (AID 463106). The method, boiled down: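 Fluorescence read-out at Ex 485nm/Em 531nm after 60min RT, following addition of 25nM Ub-CHOP2 plus 25nM reporter substrate to USP2 core (10nM) pretreated 30min with compound. Data normalized to NEM full inhibition; concentration-response curves fitted.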

Assay [9] addresses DNA polymerase III PolC-type (Bacillus subtilis (strain 168)) (UniProt P13267). Kind of assay: qHTS Validation Assay for the Inhibitors of DNA Replication in Gram-Positive Bacteria (AID 485295).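 Also: reconstituted holoenzyme with PolC plus beta clamp SSB and primase; PicoGreen fluorescence of double-stranded DNA made on primed circular M13 template; series mostly up to about 57 µM.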 In outline:
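PicoGreen fluorescence (ex 480–485/em 535–540 nm) reports dsDNA synthesized on ssM13Gori template with dNTPs/NTPs. Enzyme: holoenzyme rebuilt from purified PolC, beta subunit, SSB and primase. Compound preincubated before substrate addition; RT throughout.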

Assay [10] deals with Tumor susceptibility gene 101 protein (Homo sapiens) (UniProt Q99816). Kind of assay: qHTS Validation Assay for Iinhibitors of HIV-1 Budding by Blocking the Interaction of PTAP/TSG101 (AID 485342; calls by dose curve). The method, boiled down: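 FP read-out: FITC-PTAP peptide, 50 nM final, binding Tsg101 binding domain, 10 uM final; 20 min r.t.; 10 mM HEPES pH 7.5, 0.15 M NaCl, 0.01% Tween 20, 3 mM EDTA, 0.1 mM TCEP.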

Assay [11] can be described thus: qHTS Validation Assay to Find Inhibitors of Chronic Active B-Cell Receptor Signaling (AID 485345; active = well fitted curve in the direction sought with a large enough effect in the main read-out, with a control signal flat, not every such curve was filed as active). The method, boiled down: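 TMD8 ABC-DLBCL cells stably carrying doxycycline-inducible IkappaBalpha–green luciferase fusion plus unfused red luciferase; compounds 46 uM to 3 nM, 4 h at 37C with doxycycline. Corrected green/red luminescence ratio normalized to 10 uM MG-132 and basal cell wells; curves fitted.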

Assay [12] addresses ATP-dependent 6-phosphofructokinase (Trypanosoma brucei brucei) (UniProt O15648). The experiment in a line: qHTS Validation Assay to Find Inhibitors of T. brucei phosphofructokinase (AID 485368). Particulars: outcome: dose series up to 57.5 µM. The method, boiled down:
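ADP-Glo luminescence, two-step: residual ATP depleted, then ADP converted to ATP for luciferase. Enzyme 1.25 nM, F6P 0.5 mM, ATP 0.1 mM, pH 8.0 TEA buffer, 45 min RT. Curves fitted and classed by quality and efficacy.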

Assay [13] can be described thus: Quantitative high throughput screen for delayed death inhibitors of the malarial parasite plastid, 96 hour incubation (AID 488745). Also: nearly all actives have a fitted effect of over 70% in size. Also: potency is read from the fitted curve at half-maximal effect. The method, boiled down:
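Decreased firefly luciferase luminescence indicates inhibited growth of reporter-integrated P. falciparum after two generations (96 h, 37 C, 5% CO2). Infected erythrocytes at 0.1% parasitemia, 2% hematocrit, in Albumax-supplemented RPMI 1640.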

Assay [14] can be described thus: Quantitative high throughput screen for delayed death inhibitors of the malarial parasite plastid, 48 hour incubation (AID 488752). Also: nearly all actives have a fitted effect of over 65% in size. In outline: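 One-generation (48 h) growth assay: a decrease in luciferase signal from an integrated reporter in P. falciparum-infected red cells (0.1% parasitemia, 2% hematocrit) after compound exposure at 37 C indicates parasite inhibition.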

Assay [15] deals with Thioredoxin reductase 1, cytoplasmic (Rattus norvegicus) (UniProt O89049). The experiment in a line: qHTS Assay for Substrates of Mammalian Selenoprotein Thioredoxin Reductase 1 (TrxR1) (AID 488772).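 Also: series mostly up to about 57 µM; a drop in NADPH fluorescence below the no-compound background marks a TrxR1 substrate.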 The method, boiled down:
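In this dual-purpose format, potential substrates are identified from the first fluorescence read after selenite addition, not from the 8-minute delta. Rat enzyme is preincubated with NADPH and then with compound at ~22 deg C.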

Assay [16] has the same target. The experiment in a line: qHTS Assay for Inhibitors of Mammalian Selenoprotein Thioredoxin Reductase 1 (TrxR1) (AID 488773). Also: nearly all actives have a fitted effect of over 40% in size. Also: potency is read from the fitted curve at half-maximal effect. Particulars: Potency: inhibition. The method, boiled down: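 Inhibition is scored from the loss of NADPH fluorescence between first and last reads of an 8-min kinetic run. Selenite (400 uM) was the substrate, added after 15 min compound preincubation at room temperature.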

Assay [17] addresses Flap endonuclease 1 (Homo sapiens) (UniProt P39748). Kind of assay: qHTS Validation Assay for the Inhibitors of Human Flap endonuclease 1 (FEN1) (AID 488816). In outline: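 Enzyme reagent 10 nM; cpds pinned; 15 min RT preinc.; substrate 50 nM final; reads t=0 and 15 min; no-enzyme buffer wells as neg. control; normalized data, 4-parameter Hill fit.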
Assay [18] has as its target M-phase phosphoprotein 8 (Homo sapiens) (UniProt Q99549). Kind of assay: qHTS Validation Assay for Inhibitors for MPP8 Chromodomain Interactions with Methylated Histone Tails (AID 488949).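 Also: AlphaScreen signal from MPP8 chromodomain bound to biotinylated H3K9me3 peptide; top concentration of the series differs between compounds; nearly all actives have a fitted effect of over 55% in size.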 In outline: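 AlphaScreen read-out: streptavidin donor and nickel chelate acceptor beads (final 10 ug/mL), 30 min in the dark at RT. Complex of 50 nM MPP8 and 50 nM b-H3(1-18)K9me3 peptide had been exposed to compounds for 30 min beforehand.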

Inconclusive results are not listed. The source made the active and inactive calls. Unless noted, calls follow the shape of the dose curve; as a rule, active = well fitted curve in the direction sought with a large enough effect; inconclusive = small, poorly fitted or top-dose-only effect, or another doubt; inactive = no such curve, though single readings can be large; an effect the other way counts as inactive or inconclusive.

Sequence of Tumor susceptibility gene 101 protein (Homo sapiens) (Q99816 whole entry, looked up, the tested form may be a part): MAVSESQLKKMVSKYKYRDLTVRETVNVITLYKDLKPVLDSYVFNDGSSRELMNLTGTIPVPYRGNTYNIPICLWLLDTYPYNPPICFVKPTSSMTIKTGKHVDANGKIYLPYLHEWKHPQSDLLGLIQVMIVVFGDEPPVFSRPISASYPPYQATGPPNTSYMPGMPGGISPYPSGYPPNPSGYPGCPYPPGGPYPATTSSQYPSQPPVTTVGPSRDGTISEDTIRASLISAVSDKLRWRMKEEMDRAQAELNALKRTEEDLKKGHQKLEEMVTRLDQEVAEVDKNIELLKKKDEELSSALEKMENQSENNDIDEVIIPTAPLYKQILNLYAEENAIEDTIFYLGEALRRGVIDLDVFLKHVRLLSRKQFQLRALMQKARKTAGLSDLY
Sequence of Ubiquitin carboxyl-terminal hydrolase 2 (Homo sapiens) (O75604 whole entry, looked up): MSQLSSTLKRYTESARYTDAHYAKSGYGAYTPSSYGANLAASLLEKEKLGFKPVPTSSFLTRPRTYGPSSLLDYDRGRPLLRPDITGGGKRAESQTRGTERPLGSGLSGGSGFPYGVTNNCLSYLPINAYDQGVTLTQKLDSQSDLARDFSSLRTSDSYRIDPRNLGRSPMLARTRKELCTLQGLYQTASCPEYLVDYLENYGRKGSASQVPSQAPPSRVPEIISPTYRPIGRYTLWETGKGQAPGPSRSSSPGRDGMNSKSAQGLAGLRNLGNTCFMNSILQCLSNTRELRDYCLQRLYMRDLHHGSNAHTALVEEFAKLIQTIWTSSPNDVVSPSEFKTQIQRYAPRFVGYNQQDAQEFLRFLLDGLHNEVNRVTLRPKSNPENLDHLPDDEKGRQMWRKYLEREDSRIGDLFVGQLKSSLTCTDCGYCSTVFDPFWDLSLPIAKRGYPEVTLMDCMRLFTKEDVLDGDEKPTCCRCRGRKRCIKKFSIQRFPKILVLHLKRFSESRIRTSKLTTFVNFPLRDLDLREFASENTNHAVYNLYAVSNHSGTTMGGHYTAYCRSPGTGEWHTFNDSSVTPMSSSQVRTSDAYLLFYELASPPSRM
Sequence of Flap endonuclease 1 (Homo sapiens) (P39748 whole entry, looked up): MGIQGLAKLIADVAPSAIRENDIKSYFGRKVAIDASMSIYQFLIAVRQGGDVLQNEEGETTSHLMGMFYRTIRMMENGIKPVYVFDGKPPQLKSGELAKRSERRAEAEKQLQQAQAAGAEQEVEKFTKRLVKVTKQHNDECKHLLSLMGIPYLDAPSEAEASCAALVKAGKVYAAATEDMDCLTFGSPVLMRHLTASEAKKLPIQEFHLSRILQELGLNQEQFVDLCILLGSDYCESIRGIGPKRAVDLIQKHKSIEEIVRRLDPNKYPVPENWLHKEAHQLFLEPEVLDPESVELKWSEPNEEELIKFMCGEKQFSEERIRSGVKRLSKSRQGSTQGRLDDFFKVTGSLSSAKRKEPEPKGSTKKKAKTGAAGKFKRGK
Sequence of ATP-dependent DNA helicase Q1 (Homo sapiens) (P46063 whole entry, looked up): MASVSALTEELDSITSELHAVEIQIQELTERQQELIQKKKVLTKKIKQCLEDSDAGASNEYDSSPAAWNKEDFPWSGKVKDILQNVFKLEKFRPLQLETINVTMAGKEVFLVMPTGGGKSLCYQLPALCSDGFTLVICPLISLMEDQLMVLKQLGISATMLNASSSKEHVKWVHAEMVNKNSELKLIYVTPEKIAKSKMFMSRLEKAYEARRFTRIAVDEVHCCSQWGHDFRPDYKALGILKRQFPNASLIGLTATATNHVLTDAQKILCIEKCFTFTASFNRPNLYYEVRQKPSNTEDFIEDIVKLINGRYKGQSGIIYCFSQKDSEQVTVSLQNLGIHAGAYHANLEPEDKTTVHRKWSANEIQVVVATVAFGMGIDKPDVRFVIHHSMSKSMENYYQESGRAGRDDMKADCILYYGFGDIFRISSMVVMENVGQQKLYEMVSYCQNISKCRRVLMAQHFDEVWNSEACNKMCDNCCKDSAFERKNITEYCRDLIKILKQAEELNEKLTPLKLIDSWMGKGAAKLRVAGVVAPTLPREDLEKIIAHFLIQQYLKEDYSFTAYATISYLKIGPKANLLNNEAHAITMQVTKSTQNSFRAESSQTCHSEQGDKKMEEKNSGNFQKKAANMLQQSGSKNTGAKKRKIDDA
Sequence of Ferritin light chain (Equus caballus) (P02791 2-175 limits assumed): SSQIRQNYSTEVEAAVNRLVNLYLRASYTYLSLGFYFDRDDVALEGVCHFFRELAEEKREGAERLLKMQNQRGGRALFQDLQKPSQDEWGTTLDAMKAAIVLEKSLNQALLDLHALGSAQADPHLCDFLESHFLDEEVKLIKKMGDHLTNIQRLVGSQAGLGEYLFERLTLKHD
Sequence of DNA polymerase III PolC-type (Bacillus subtilis (strain 168)) (P13267 whole entry, looked up): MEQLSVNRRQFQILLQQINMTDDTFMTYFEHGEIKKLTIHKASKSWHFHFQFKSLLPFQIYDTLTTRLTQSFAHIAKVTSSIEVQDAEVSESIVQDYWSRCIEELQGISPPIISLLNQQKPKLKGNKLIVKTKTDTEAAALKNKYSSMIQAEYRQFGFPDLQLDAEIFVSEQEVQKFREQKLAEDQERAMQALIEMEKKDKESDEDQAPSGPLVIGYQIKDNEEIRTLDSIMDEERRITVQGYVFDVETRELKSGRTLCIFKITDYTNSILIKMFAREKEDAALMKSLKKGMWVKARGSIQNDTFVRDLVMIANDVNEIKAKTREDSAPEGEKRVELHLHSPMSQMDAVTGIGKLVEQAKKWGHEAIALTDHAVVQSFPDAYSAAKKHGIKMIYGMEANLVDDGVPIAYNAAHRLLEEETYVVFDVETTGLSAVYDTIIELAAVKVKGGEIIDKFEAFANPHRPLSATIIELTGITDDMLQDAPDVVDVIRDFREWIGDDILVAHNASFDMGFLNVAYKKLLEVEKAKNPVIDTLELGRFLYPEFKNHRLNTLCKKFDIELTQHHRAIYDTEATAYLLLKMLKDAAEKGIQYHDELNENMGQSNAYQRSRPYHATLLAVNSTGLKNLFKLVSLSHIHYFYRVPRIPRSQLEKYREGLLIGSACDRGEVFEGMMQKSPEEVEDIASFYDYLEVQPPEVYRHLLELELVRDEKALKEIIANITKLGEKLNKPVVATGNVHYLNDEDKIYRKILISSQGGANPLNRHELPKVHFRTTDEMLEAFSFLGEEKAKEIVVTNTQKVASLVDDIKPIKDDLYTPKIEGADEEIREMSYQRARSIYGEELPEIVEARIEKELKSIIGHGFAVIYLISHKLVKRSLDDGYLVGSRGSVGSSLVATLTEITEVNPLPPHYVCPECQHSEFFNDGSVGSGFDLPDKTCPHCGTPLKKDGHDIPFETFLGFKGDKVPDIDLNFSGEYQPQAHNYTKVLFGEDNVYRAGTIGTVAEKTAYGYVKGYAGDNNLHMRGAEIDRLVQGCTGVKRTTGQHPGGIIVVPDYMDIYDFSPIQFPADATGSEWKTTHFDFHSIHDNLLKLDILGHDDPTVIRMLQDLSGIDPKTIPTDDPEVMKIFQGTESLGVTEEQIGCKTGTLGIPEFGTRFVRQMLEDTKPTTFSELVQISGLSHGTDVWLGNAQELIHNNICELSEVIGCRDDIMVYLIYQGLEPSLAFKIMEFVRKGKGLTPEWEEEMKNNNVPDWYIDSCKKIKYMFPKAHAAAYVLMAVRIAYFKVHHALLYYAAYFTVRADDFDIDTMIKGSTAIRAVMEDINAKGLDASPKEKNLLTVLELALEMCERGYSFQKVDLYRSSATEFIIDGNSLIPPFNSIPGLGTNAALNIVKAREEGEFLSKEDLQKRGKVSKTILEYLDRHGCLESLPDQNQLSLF
Sequence of M-phase phosphoprotein 8 (Homo sapiens) (Q99549 whole entry, looked up): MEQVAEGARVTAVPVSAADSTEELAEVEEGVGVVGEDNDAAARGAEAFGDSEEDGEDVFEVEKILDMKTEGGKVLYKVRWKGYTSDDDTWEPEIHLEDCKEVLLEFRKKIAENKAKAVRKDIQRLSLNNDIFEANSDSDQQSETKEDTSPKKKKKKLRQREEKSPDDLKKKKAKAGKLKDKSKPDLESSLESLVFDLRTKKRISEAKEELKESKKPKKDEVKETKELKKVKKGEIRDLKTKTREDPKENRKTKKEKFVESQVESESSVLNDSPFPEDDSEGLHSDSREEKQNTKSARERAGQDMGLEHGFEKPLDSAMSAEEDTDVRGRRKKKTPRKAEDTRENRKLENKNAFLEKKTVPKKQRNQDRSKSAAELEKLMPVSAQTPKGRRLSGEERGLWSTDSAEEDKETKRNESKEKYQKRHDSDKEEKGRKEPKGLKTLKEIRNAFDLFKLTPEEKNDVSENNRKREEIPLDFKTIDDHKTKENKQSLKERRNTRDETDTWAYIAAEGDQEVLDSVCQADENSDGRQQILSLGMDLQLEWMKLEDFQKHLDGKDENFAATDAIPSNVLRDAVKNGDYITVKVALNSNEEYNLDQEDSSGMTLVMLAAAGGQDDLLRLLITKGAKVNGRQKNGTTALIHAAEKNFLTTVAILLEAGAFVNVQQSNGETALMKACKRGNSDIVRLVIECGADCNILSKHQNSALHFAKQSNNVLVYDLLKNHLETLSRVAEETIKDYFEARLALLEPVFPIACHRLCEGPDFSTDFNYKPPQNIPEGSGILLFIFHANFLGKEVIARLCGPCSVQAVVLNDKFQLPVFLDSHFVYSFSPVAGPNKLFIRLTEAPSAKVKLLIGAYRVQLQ
Sequence of Thioredoxin reductase 1, cytoplasmic (Rattus norvegicus) (O89049 whole entry, looked up): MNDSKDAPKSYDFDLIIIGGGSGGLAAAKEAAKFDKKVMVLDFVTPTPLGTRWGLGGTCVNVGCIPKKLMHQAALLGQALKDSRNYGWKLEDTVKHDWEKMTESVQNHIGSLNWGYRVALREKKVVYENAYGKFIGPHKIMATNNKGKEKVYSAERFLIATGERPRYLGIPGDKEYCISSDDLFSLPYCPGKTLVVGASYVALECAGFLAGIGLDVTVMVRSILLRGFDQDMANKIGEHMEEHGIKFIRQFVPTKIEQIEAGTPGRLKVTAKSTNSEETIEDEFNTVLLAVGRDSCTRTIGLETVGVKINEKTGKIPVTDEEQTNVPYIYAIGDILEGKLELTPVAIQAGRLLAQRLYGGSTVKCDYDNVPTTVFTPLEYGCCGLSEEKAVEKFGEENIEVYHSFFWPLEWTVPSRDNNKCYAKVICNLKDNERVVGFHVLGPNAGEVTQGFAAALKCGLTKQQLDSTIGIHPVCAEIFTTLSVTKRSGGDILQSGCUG

For `CCN1CCc2nc(N)oc2CC1`, the call in [1], in [3], in assay [8], in assay [10], in assay [12] and in assay [15] was inactive. In addition, the Potency entry in [2], in [4], in assay [5], in [6], in [7] and in assay [9] was “inactive” each time. In addition, the Potency entry in assay [11], in [13], in assay [14], in assay [17] and in [18] was “inactive” in each case. The Potency in [16] was 29.9 µM (active).
Take `NCCCNCCSP(=O)(O)O`: the compound was classed as inactive in assay [1], in assay [3], in assay [8] and in assay [10]. Further, the Potency result in assay [2], in assay [4], in [5], in assay [6], in assay [7] and in assay [9] was “inactive” each time. The Potency entry in [11], in assay [13], in [14], in assay [16] and in [18] was “inactive” in each case.
In the case of `Fc1ccc(C(c2ccc(F)cc2)N2CCN(C/C=C/c3ccccc3)CC2)cc1`, the compound was classed as inactive in assay [1], in [3], in assay [8], in assay [10] and in assay [15]. For the same compound, the Potency result in [2], in assay [4], in assay [5], in assay [6], in assay [11] and in [16] was “inactive” throughout. For the same compound, the Potency entry in assay [17] and in assay [18] was “inactive” throughout. Moreover, the Potency in assay [7] was 12.6 µM (active); in [13] it was 10.4 µM (active).
Take `CCn1nc(C(=O)O)c(=O)c2cc3c(cc21)OCO3`: the call in assay [1], in assay [3], in [8], in assay [10] and in assay [15] was inactive. Besides, the Potency result in assay [2], in [4], in assay [5], in [6], in [7] and in assay [9] was “inactive” throughout. In addition, the Potency entry in assay [11], in assay [14] and in [18] was “inactive” each time.
For `CC(=O)OC(C)C[N+](C)(C)C` (configuration not stated), the outcome in assay [1], in assay [3], in assay [8] and in assay [10] was inactive. Also, the Potency result in assay [4], in [5], in assay [6], in assay [7], in [9] and in assay [11] was “inactive” in each case. Also, the Potency entry in assay [13], in [14], in assay [16], in assay [17] and in assay [18] was “inactive” throughout.
Regarding `Cc1ccc(Cl)c(Nc2ccccc2C(=O)O)c1Cl`, the outcome in assay [1], in assay [3], in [8], in assay [10], in assay [12] and in assay [15] was inactive. Besides, the Potency result in [4], in [5], in assay [6], in assay [9], in assay [13] and in assay [16] was “inactive” in each case. In addition, the Potency result in assay [17] and in [18] was “inactive” in each case. Further, the Potency in assay [7] was 14.1 µM (active).
